Experimental data published in PubChem BioAssay AID652106 (National Center for Advancing Translational Sciences (NCATS), 2013).
Among all 370,000 compounds or so, about 500 (0.14%) were called active. Inconclusive results (about 2%) are left out. Calls come from the whole dose curve; as a rule, active = well fitted activation curve with a large enough effect; inconclusive = small, poorly fitted or top-dose-only effect; inactive = no such curve, though single readings can be large or run the other way. This excerpt belongs to a sample that is enriched for actives.

Experiment: qHTS of alpha-syn Inhibitors; note: nearly all actives have a fitted effect of over 65% in size
Details: Yeast expressing alpha-synuclein, BacTiter-Glo, 24 h; Potency: growth rescue; series mostly up to 46.1 µM
Excerpt: The goal of this project is to identify new chemical probes capable of reversing the toxicity associated with the Parkinson disease-related protein, alpha-synuclein. Compounds will be selected on their ability to restore growth in yeast cells expressing toxic levels of alpha-synuclein. These compounds will provide a complementary approach to deciphering the tangled mechanisms of toxicity and protection that we have uncovered through genome-wide genetic screens and are beginning to uncover in a large-scale proteomics analysis with mass spectroscopy. To this end, a miniaturized assay was developed to be screened against the Molecular Libraries Small Molecule Repository (MLSMR) to discover alpha-synuclein inhibitors. Please note that in the set-up this yeast-based assay compounds that inhibit as alpha-syn, have a read-out as activators. NIH Chemical Genomics Center [NCGC] NIH Molecular Libraries Probe Centers Network [MLPCN] MLPCN Grant: NS060957 Assay Submitter (PI): Susan Lindquist, Whitehead Institute/MIT
Dispense 2.5 microL yeast galactose medium per 1536-well plate, pin compound, dispense 2.5 microL alpha-synuclein expressing yeast in galactose medium at OD600=0.02 (pregrown in raffinose medium to mid-log phase) per well, incubate for 24 hr at 30 deg C, and cell growth will be measured using 5 microL of Bactiter/Glo reagent to entire plate and read using Luminescence Protocol in ViewLux.
Potency is the fitted concentration of half-maximal effect.

Potency, inactive:
OCc1cnc(SCc2ccc(F)cc2)n1Cc1ccc(F)cc1
COc1cc2nc(Cl)nc(NC3CC3)c2cc1OC
CCCCCCC1(C)NC(c2ccc3c(c2)OCO3)=CC(c2ccccc2O)N1 (configuration not stated)
CCCCNC(=O)Cn1c(SCc2cccc(Cl)c2)nc2ccncc21
CCCCCCCNc1ccc(/C=C/c2ccnc3ccccc23)cc1
Cc1cc(F)ccc1NC1(c2ccccc2)C(=O)c2ccccc2C1=O
COc1ccc(CN(Cc2ccccc2)C(=O)c2ccc(O)cc2)cc1COc1ccc(NC(C)=O)cc1
Cc1ccc(-c2nc(=N)sn2Cc2ccccc2)cc1
CC1CCN(S(=O)(=O)c2ccc3c(c2)N(CC(=O)NCc2ccccc2Cl)C(=O)CO3)CC1
C[N+]1(CC(=O)c2cccs2)CCOCC1
CN(C)c1ccc(/C=C2\C=Cc3ccccc32)cc1Br
Nc1ccc2nn(-c3ccc(Cl)cc3)nc2c1
CC1(C)CCc2cc(S(=O)(=O)N3CCN(c4nc(-c5cccs5)nc5ccccc45)CC3)ccc2O1
COc1ccc(C(C)(O)c2nc(-c3cc(F)cc(F)c3)cs2)cc1 (configuration not stated)
Cc1cccc(N(C)C(=O)CS(=O)(=O)c2cccc3nsnc23)c1
Cc1ccc(C)c2sc(NC(=O)c3ccc(S(=O)(=O)N4CCCC4)cc3)nc12
N#Cc1ccc[n+](CC(=O)c2ccc(O)c(O)c2)c1
Cc1csc(NCC(=O)c2c[nH]c3ccccc23)n1
CCOc1ccccc1C(=O)NC1(C(F)(F)F)NC(=O)N(CCc2ccc(OC)c(OC)c2)C1=O (configuration not stated)
CC1CC2C3CCC4=CC(=O)C=C[C@]4(C)[C@@]3(F)[C@@H](O)C[C@]2(C)[C@@]1(O)C(=O)CO (some centres not stated)
Cc1c(NS(=O)(=O)c2ccc(Cl)cc2)c(=O)n(-c2ccccc2)n1C
COc1ccc(C(C)(NC(C)=O)c2nc(-c3ccc(S(C)(=O)=O)cc3)cs2)cc1 (configuration not stated)
ClC/C=C/C[n+]1ccccc1Cl
O=C(Nc1ccccc1)c1ccccc1OCc1ccccc1
COc1cc(C(CC(=O)NCCC(C)C)N2Cc3ccccc3C2=O)cc(OC)c1OC (configuration not stated)
Oc1ccc(Br)cc1C1C=C(c2ccc3c(c2)OCO3)NC(c2ccc(Cl)cc2)N1 (configuration not stated)
CN1CCN(/[N+]([O-])=N/Oc2ccc([N+](=O)[O-])cc2[N+](=O)[O-])CC1
CCCCOc1ccc(C(=O)NO)cc1
O=C1O/C(=C\c2ccc(O)cc2)C(O)=C1c1ccc(O)cc1
COc1ccc(N2CCN(S(=O)(=O)c3ccc(-c4coc(C)n4)cc3)CC2)cc1
COc1ccc(C)cc1NC(=O)C(=O)NCCc1sc(-c2cccc(C)c2)nc1C
CCCSc1nc2sc3c(c2c(=O)n1-c1cccc(Br)c1)CC(C)(C)OC3
CCOc1ccccc1NC(=O)c1cccnc1
COc1cc(C(O)c2nc(-c3cnn(C)c3)cs2)ccc1F (configuration not stated)
COc1cc2nc(N3CCCN(C)CC3)nc(NC(C)C)c2cc1OC
CCCCC(CCCC)c1ccc(C=Nc2ccc(/C=C/c3ccnc4ccccc34)cc2)cc1
Oc1ccc(Cl)cc1C1C=C(c2ccc3c(c2)OCO3)NC(c2ccc(F)c(Br)c2)N1 (configuration not stated)
CCOc1cc(C(=O)Nc2nnc3n2CCS3)cc(OCC)c1OCC
Cc1ccc(-c2nc3ccccn3c2Nc2ccc(F)cc2)o1
SCc1nc2ccc(Cl)cc2[nH]1
C(=Nc1ccc(/C=C/c2ccnc3ccccc23)cc1)c1cc2c3c(c1)CCCN3CCC2
COc1ccc(OC)c(NC(=O)C2CCCN(S(=O)(=O)c3ccc4c(c3)CCCC(=O)N4)C2)c1 (configuration not stated)
Cc1ccccc1NC(=O)Cn1c(=O)n(Cc2ccco2)c(=O)c2ccc(C(=O)NC3CCCC3)cc21
OC(Cc1ccc2ccccc2n1)c1ccc(Cl)c(Cl)c1 (configuration not stated)
Cc1nn(C)c(Oc2ccc(Cl)cc2)c1C=O
C=C1C=C(C)n2ncc(C(=O)Nc3ccccc3O)c2N1
CSc1ccc(C2C(C(=O)Nc3ccccc3)=C(C)Nc3nc4ccccc4n32)cc1 (configuration not stated)
O=S(=O)(c1cccc(C(F)(F)F)c1)N1CCN(c2nc(-c3cccs3)nc3ccccc23)CC1
CCc1ccccc1NC(=O)c1cnn(-c2ccc(F)cc2)c1C1CCNCC1
CS(=O)c1ccc(/C=C2\C=Cc3ccccc32)cc1 (configuration not stated)
COc1ccc(/C=C/c2ccnc3ccccc23)cc1OC
OC(CBr)C[n+]1cccc2cc(Br)ccc21 (configuration not stated)
CN(C)c1ccc(/C=N\Nc2ccc([N+](=O)[O-])cc2[N+](=O)[O-])cc1Cl
COc1ccc(-c2ccc(CN3C(CC(C)C)C(=O)N(Cc4cn(CC5CCCCC5)nn4)CCS3(=O)=O)cc2)cn1 (configuration not stated)
CCOc1n[nH]c(-c2ccccc2)n1
CC(C)(C)OC(=O)N1CCC(c2c(C(=O)Nc3ccc4c(c3)OCO4)cnn2-c2ccccc2)CC1
O=C(Nc1cccc2c1CCCC2)c1ccc(F)cc1
CC(=O)c1c(Nc2ccccc2)sc(C(=O)c2ccccc2)c1C
CC(C)CC(CO)N1CCN(C(=O)c2ccc(Cl)cc2Cl)CCC1=O (configuration not stated)
Cc1cc(C)c2oc(-c3cccc(NC(=O)c4cccc(F)c4)c3C)nc2c1
Cc1ccc(CCNC(=O)c2ccc(CNS(=O)(=O)c3ccc(C)cc3)cc2)cc1
O=C(O)C1=C/C(=C/C=[N+]2c3cc(O)c(O[C@H]4OC(CO)[C@@H](O)[C@@H](O)[C@@H]4O)cc3C[C@@H]2C(=O)[O-])C[C@H](C(=O)O)N1 (some centres not stated)
CSc1n[nH]c(-c2ccco2)n1
COc1cc2[nH]c(C)c(CCN3CCN(c4ccccc4)CC3)c2cc1OC
Nc1ncnc2c1c(I)cn2[C@@H]1C[C@H](N)[C@@H](O)[C@H]1O
OCC(O)C(O)C(O)C(O)C=Nc1ccc(/C=C/c2ccnc3ccccc23)cc1 (configuration not stated)
O=C(CSc1ncc(CO)n1Cc1ccc(Cl)cc1)NCc1ccc(F)cc1
Cc1cccc(Nc2nc(C)nc(N)c2S(=O)(=O)c2ccccc2)c1
O=C(O)c1c(Br)c(Br)c(Br)c(Br)c1C1c2ccc(O)cc2Oc2cc(O)ccc21
Cc1nn(-c2ccc(F)cc2)c(-n2cccc2)c1C(=O)N1CCN(c2ccccc2)CC1
Cc1ccc(C)c(N2CCN(C(=O)CCc3nc(-c4cccc(C(F)(F)F)c4)no3)CC2)c1
Brc1cccc[n+]1Cc1cccc(C[n+]2ccccc2Br)c1
CCc1ccc(NC(=O)CN2CCSc3ccc(S(=O)(=O)N4CCCC4)cc32)cc1
O=[N+]([O-])c1ccc(/C=C/c2ccc3cccnc3c2)cc1
CC(C)CC(COCc1ccc(Cl)cc1)N1CCN(C(=O)c2ccc(C(F)(F)F)cc2)CCC1=O (configuration not stated)
Nc1ncnc2nnsc12
Cc1ccc(S(=O)(=O)N2CCN(c3nc(-n4cnc5ccccc54)nc4ccccc34)CC2)cc1
CCN1CCN(c2ccc(/C=C/c3ccnc4ccccc34)cc2)CC1
O=C1COc2ccc(-c3csc(-c4ccc(Cl)cc4)n3)cc2N1
O=c1cc(-c2ccccc2)[nH]c2nc(Cl)ccc12
CCc1ccc(NC(=O)CCS(=O)(=O)c2cc3c(cc2Cl)NC(=O)CO3)cc1
COc1cc2nc(N3CCCN(C)CC3)nc(NC3CC3)c2cc1OC
C(=Nc1ccc(/C=C/c2ccnc3ccccc23)cc1)Nc1ccc(/C=C/c2ccnc3ccccc23)cc1
Oc1ccccc1-c1nc2ccc(Cl)cn2c1Nc1ccc2c(c1)OCCO2
CN1CC[C@H](c2c(O)cc(O)c3c(=O)cc(-c4ccccc4Cl)oc23)[C@H](O)C1
O=C(Nc1cnccn1)c1cccnc1
O=C(Nc1ccccc1C(F)(F)F)c1nc(S(=O)(=O)Cc2ccccc2F)ncc1Cl
CC1(C)C=Cc2c(ccc(C(=O)/C=C/c3ccccc3)c2O)O1
O=C(Nc1ccc(Cl)cc1)c1cnn2c1NC(=C1CC1)C=C2C(F)F
Cc1cccc(-c2nnc(SC(C)C(=O)Nc3ccccc3)n2C)c1 (configuration not stated)
O=C(Nc1ccc([N+](=O)[O-])cc1)c1cnn2c1NC(=C1CC1)C=C2C(F)F
Nc1ccc(/C=C/c2ccnc3ccccc23)c([N+](=O)[O-])c1
CCOC(=O)c1c(-c2ccc(OC)cc2)oc2ccc(OCc3ccc(C(=O)OC)cc3)cc12

Potency, active:
CC(C)c1cccc(C(C)C)c1Nc1cn[nH]c1 3.98 µM
COc1ccc(C(C)(O)c2nc(-c3ccc(C)c(C)c3)cs2)cc1 (configuration not stated) 3.16 µM
Nc1ccc(Oc2ccc(Cl)cc2)cc1 17.8 µM
COc1cccc2c1C(=O)c1c(O)c3c(c(O)c1C2=O)CC(O)(C(C)=NNC(=O)c1ccc(Cl)c(Cl)c1)CC3OC1CC(N)C(O)C(C)O1 (configuration not stated) 28.2 µM
Cc1ccc(C)c(N2CCN(C(=O)CCc3nc4ccccc4[nH]3)CC2)c1 15.8 µM
O=[N+]([O-])c1ccc2c(c1)Nc1nc3ccccc3nc1N2 3.55 µM
COc1ccc(C(O)c2nc(-c3ccc4c(c3)OCO4)cs2)cc1 (configuration not stated) 22.4 µM
CC(C)CC1C(=O)N(Cc2cn(CC3CCCCC3)nn2)CCS(=O)(=O)N1Cc1ccc(-c2ccc(Cl)cc2)cc1 (configuration not stated) 1.58 µM
CCc1sc(C(=O)N2CCN(CC(=O)Nc3cccc(F)c3)CC2)cc1C 25.1 µM
O=C(CC(=O)c1cccnc1)c1ccccc1 15.8 µM
C[C@@H]1C(c2ccc(F)cc2)=NN(c2ccc(Br)cc2)[C@H]1C(=O)N1CCOC1=O 22.4 µM
O=C(Nc1nnc(C2COc3ccccc3O2)o1)c1ccc(F)cc1 (configuration not stated) 17.8 µM
CN(O)C(=S)c1ccccc1 3.55 µM
O=C(COC(=O)c1ccc(Oc2ccccc2)cc1)Nc1nnc(-c2ccccc2)o1 22.4 µM
